Source: PubChem (National Center for Advancing Translational Sciences (NCATS))
Sm TGR inh: inhibitors of Schistosoma mansoni thioredoxin glutathione reductase. Q962Y6. purified TGR, DTNB reduction, TNB absorbance 405 nm. Potency, µM (doses to about 114 µM), for the others: at the top dose activity change, negative = inhibition, actives largely listed as inhibitors. 360,000 tested, 3% active. AID 485364; further: on the % scale 0 is the no-effect control and ±100 the full control effect; nearly all actives have a fitted effect of over 60% in size
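Kinetic colorimetric format: TGR-catalysed, NADPH-driven DTNB reduction monitored via TNB absorbance. Enzyme dispensed at 20 nM; compound exposure 15 min at room temperature before reaction start.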
TbPYK inhibitor: T. brucei pyruvate kinase inhibition; Q57TT1; TbPYK enzyme, Kinase-Glo Plus ATP luminescence, 45 min; Potency, µM (titrated, usually from 76.8 µM), for inactives: top-dose activity, negative = inhibition, hits mostly inhibitors; 410,000 tested, 0.12% active; AID 624173; further: on the % scale 0 is the no-effect control and ±100 the full control effect; nearly all actives have a fitted effect of over 50% in size
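Screened from lowest to highest concentration, compounds were pinned into TbPYK/substrate mixtures, and ADP (130 uM final) was added. Plates sat at room temperature for 45 min prior to Kinase-Glo Plus detection by luminescence.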
Giardia FBPA inh-1: Giardia lamblia aldolase inhibition. Potency, µM (top dose mostly 59.6 µM), for inactives: at the highest dose activity, negative = inhibition, hits mostly inhibitors. 290,000 tested, 0.71% active. purified Giardia FBPA. A8B2U2; further: on the % scale 0 is the no-effect control and ±100 the full control effect; nearly all actives have a fitted effect of over 55% in size
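40 nM FBPA preincubated 10 min at RT with compound (up to 57.5 uM final), then substrate plus GAPDH/TPI/NAD/arsenate coupling and diaphorase/resazurin added. Fluorescence read after 20 min at RT, 525/598 nm.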
LmPK inhibitor: blocks Leishmania mexicana pyruvate kinase activity. Q27686. purified LmPK, Kinase-Glo ATP luminescence, 1 h. Potency, µM (highest dose often 57.5 µM), for the others: top-dose activity change, negative = inhibition, most hits filed as inhibitors. 290,000 tested, 0.37% active. AID 1721; further: on the % scale 0 is the no-effect control and ±100 the full control effect
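Pyruvate kinase activity monitored as ATP production (luciferase luminescence). Conditions: 0.1 nM enzyme, 0.5 mM PEP, 0.1 mM ADP, 1 h, RT; normalized against uninhibited and no-enzyme wells.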
RE007 growth inh: less growth of the S. pombe RE007 Vpr strain | S. pombe RE007 Vpr strain, BacTiter-Glo ATP luminescence, 24 h | Potency, µM (doses to about 92.2 µM), inactives show top-dose activity change, negative = less growth, most hits filed as inhibitors | 360,000 tested, 0.21% active; active means well fitted falling curve with a large enough effect; inconclusive means small, poorly fitted or top-dose-only effect; inactive means no such curve, though single readings can be large or run the other way; further: on the % scale 0 is the no-effect control and ±100 the full control effect; nearly all actives have a fitted effect of over 50% in size
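Fission yeast strain RE007, carrying one chromosomally integrated HIV-1 vpr copy, was seeded at OD 0.01 in PMG+AL medium with 23 nL pinned compound. After 24 h at 30 °C and 99% humidity, viability was read by BacTiter-Glo luminescence.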
NS1 function inh: inhibitors of influenza NS1 protein function; Potency, µM (top dose mostly 46.1 µM), without a hit: top-dose activity, positive = more growth; 270,000 tested, 0.4% active; AID 2326; calls by dose curve; further: actives are rising curves; nearly all actives have a fitted effect of over 50% in size
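Compounds were scored for reversing the slow growth caused by influenza A NS1 in S. cerevisiae, measured by optical density at 600 nm. Assay medium contained 2% galactose at pH 6.0; NS1-free yeast of the same strain were the positive control.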
Giardia growth: inhibitors of Giardia lamblia growth | shares compounds with Giardia FBPA inh-1 | Giardia lamblia trophozoite growth inhibition | Potency, µM (highest dose often 57.5 µM), for the others: at the highest dose activity change, negative = inhibition, hits mostly inhibitors | 1,500 tested, 5% active;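 further: trophozoites exposed to compound for 48 h at 37 °C; on the % scale 0 is the no-effect control and ±100 the full control effect; nearly all actives have a fitted effect of over 70% in size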
Mammal cell tox: toxic to mammalian cells in Giardia aldolase counter-screen | shares compounds with Giardia FBPA inh-1 | Potency, µM (highest dose often 57.5 µM), for inactives: at the highest dose viability change, negative = toxicity, hits mostly inhibitors | AID 2786 | 1,500 tested, 4% active | mammalian cell viability counter-screen, qHTS;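 further: Chinese hamster ovary cells used as mammalian cytotoxicity surrogate; viability measured as cellular ATP by luminescence; compound exposure lasted 48 h before reading; on the % scale 0 is the no-effect control and ±100 the full control effect; nearly all actives have a fitted effect of over 60% in size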
Giardia FBPA inh-2: confirmation of Giardia fructose-bisphosphate aldolase inhibitors; shares compounds with Giardia FBPA inh-1; purified Giardia aldolase enzyme activity, qHTS; Potency, µM (top dose mostly 57.5 µM), for inactives: at the highest dose activity change, negative = inhibition, actives largely listed as inhibitors; 1,500 tested, 5% active; AID 2787; further: on the % scale 0 is the no-effect control and ±100 the full control effect; nearly all actives have a fitted effect of over 45% in size
Rabbit aldolase: rabbit FBP aldolase inhibition by Giardia aldolase hits. 1,500 tested, 4% active. shares compounds with Giardia FBPA inh-1. Potency, µM (series often up to 57.5 µM), without a hit: top-dose activity, negative = inhibition, hits mostly inhibitors. Rabbit muscle FBPA enzyme inhibition, selectivity counter-screen; further: on the % scale 0 is the no-effect control and ±100 the full control effect; nearly all actives have a fitted effect of over 60% in size
Target sequence (P00883 whole entry, looked up): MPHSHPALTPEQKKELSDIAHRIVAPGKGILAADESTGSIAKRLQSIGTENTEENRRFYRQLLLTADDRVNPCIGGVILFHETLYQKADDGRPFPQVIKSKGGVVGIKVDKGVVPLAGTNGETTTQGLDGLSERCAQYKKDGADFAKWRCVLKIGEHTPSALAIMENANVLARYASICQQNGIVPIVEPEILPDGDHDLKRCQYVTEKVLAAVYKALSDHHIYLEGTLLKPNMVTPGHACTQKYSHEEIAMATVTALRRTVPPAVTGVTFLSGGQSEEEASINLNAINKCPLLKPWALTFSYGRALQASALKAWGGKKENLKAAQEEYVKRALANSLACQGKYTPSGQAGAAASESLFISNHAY
GAPDH coupling: GAPDH inhibition flagged for Giardia aldolase hits; GAPDH coupling enzyme counterscreen, biochemical, qHTS; 1,500 tested, 6% active; Potency, µM (doses to about 57.5 µM), without a hit: at the top dose activity change, negative = inhibition, most hits filed as inhibitors; shares compounds with Giardia FBPA inh-1; further: on the % scale 0 is the no-effect control and ±100 the full control effect; nearly all actives have a fitted effect of over 55% in size
Active calls of the source: *; ? = inconclusive; / = no result given; [ ] = dose if it differs, or a comment. Hits are enriched below; roughly 3.5% of the tested compounds scored in any of these assays. Unless noted, the call rests on the fitted dose curve; in most records, active means well fitted curve in the direction sought with a large enough effect; inconclusive means small, poorly fitted or top-dose-only effect, or another doubt; inactive means no such curve, though single readings can be large; an effect the other way counts as inactive or inconclusive. Potency means the concentration at half of the fitted maximal effect.

SMILES	Sm TGR inh	TbPYK inhibitor	Giardia FBPA inh-1	LmPK inhibitor	RE007 growth inh	NS1 function inh	Giardia growth	Mammal cell tox	Giardia FBPA inh-2	Rabbit aldolase	GAPDH coupling
O=c1[nH]c(=O)n([C@@H]2C[C@H](O)[C@H](CO)O2)cc1C(F)(F)F	/	/	2%[21.7 µM]	/	/	/	/	/	/	/	/
COC(=O)C(NC(=O)c1ccccc1C)(Nc1ncc(S(=O)(=O)c2ccc([N+](=O)[O-])cc2)s1)C(F)(F)F (stereo not drawn)	2%	0%	-5%	6%	-3%	10%	/	/	/	/	/
Cc1n[nH]c(=O)nc1N/N=C/c1ccc(O)c([N+](=O)[O-])c1	0%	-11%	18µM*	?	-22%	2%	14µM*	10%	-11%	-15%	-6%
N#C/C(=C(\O)c1cc(Cl)sc1Cl)c1nc2ccccc2[nH]1	-15%	-7%	25µM*	3%	-5%	11%	11%	1%	-19%	3%	?
Cc1nn(CC(=O)Nc2ccc3c(c2)OCO3)c(C)c1Cl	-15%	-5%	/	4%	1%	11%	/	/	/	/	/
O=[N+]([O-])c1cccc(CN2CCN(Cc3ccc(Cl)cc3)CC2)c1	1%	9%	18µM*	7%	1%	/	?	-11%	6%	2%	9%
Cc1ccc(NNC(N)=S)cc1Cl	40µM*	-9%	18µM*	-2%	?	-95%	-22%	13%	-6%	3%	-6%
CCc1ccc(-c2[nH]c3c(c2-c2c(-n4cccc4)n(C)c(=O)n(C)c2=O)c(=O)n(C)c(=O)n3C)cc1	-9%	1%	/	/	/	/	/	/	/	/	/
O=C(N/N=C/c1ccc([N+](=O)[O-])o1)c1cn(-c2ccccc2)nc1-c1ccc(Cl)cc1	-27%	0%	0%	1%	1%	3%	/	/	/	/	/
Cc1ccc(NS(=O)(=O)c2c(C)nc3sc(C)cn3c2=O)c(C)c1	2%	-4%	/	/	/	/	/	/	/	/	/
OC(COC(c1ccc(F)cc1)c1ccc(F)cc1)CN1CCCC(C(F)(F)F)C1 (stereo not drawn)	-20%	38%	14µM*	1%	-7%	-8%	?	-3%	2%	4%	-5%
CCOC(=O)CCCc1ccc(/C(C)=N/NC(N)=S)cc1	-25%	-13%	6.3µM*	4%	3%	-53%	13%[38.3 µM]	-1%	10%	9%	-3%
CC(C)(C)c1cc(Cl)ccc1OCCn1ccnc1	6%	-6%	18µM*	-8%	0%	-78%	5%	12%	-11%	0%	-21%
CCc1nnc(NC(=O)CN2CCN(CC)CC2)s1	1%	-1%	3.5µM*	-2%	-7%	1%	2%[10.4 µM]	1%	9%	6%	14%
CCCc1nnc(NC(=S)Nc2ccccc2)s1	-2%	-4%	-13%	-2%	0%	/	/	/	/	/	/
Cn1c(=O)c2c([nH]c(=S)n2CCCc2ccccc2)n(C)c1=O	-14%	2.5µM*	10µM*	-8%	13%	26%	-20%[10.4 µM]	4%	6%	-17%	16%
